INS-1E GSIS act: primary screen for activators of insulin secretion dependent on glucose, INS-1E cells, GLuc reporter luminescence | INS-1E GLuc reporter insulin secretion, 2-3 h | activation, % at 16.6 µM | actives 0.61% (n = 370,000);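 active means lowest replicate activation of at least 40%, so every replicate reaches that level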;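 further: 0% = median of neutral control wells and 100% = median of IBMX positive control wells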
HIV Env fusion: HIV envelope-mediated fusion inhibition. actives 1.1% (n = 360,000). inhibition, % at 12.3 µM. HeLa-JRFL Env/CEM21 cell fusion, luciferase;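 active means mean replicate inhibition score of at least 50 and every replicate individually at or above 50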;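 further: 0% = plate neutral controls and 100% = maraviroc near 300 nM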
NSD2 HMT inh: inhibitors of human histone methyltransferase NSD2 | actives 0.54% (n = 310,000) | O96028 | AID 743445 | inhibition, % at 12.5 µM | NSD2 peptide methylation, AlphaScreen, 120 min; in the data active means inhibition above about 50%
PGC1a acetyl inh: modulators of PGC1a acetylation | inhibition, % at 15.6 µM | U2OS PGC1a acetylation, AlphaScreen anti-acetyl-lysine; with virally co-expressed GCN5 acetyltransferase | AID 651687 | actives 0.17% (n = 350,000);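 active means every replicate shows inhibition of at least 40%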;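 further: 0% = neutral control wells and 100% = positive control wells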
AF4-AF9 inh: inhibitors of human MLL-AF4/AF9 interaction; P42568; AlphaScreen, biotin-AF4 peptide binding to FLAG-AF9; inhibition, % at 10 µM; actives 0.47% (n = 350,000); AID 651704;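 active means every replicate reaching a set inhibition limit, whatever the replicate mean, cut at about 25% in these data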;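 further: 0% = plate neutral control median and 100% = total signal loss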
Target sequence (P42568 whole entry, looked up): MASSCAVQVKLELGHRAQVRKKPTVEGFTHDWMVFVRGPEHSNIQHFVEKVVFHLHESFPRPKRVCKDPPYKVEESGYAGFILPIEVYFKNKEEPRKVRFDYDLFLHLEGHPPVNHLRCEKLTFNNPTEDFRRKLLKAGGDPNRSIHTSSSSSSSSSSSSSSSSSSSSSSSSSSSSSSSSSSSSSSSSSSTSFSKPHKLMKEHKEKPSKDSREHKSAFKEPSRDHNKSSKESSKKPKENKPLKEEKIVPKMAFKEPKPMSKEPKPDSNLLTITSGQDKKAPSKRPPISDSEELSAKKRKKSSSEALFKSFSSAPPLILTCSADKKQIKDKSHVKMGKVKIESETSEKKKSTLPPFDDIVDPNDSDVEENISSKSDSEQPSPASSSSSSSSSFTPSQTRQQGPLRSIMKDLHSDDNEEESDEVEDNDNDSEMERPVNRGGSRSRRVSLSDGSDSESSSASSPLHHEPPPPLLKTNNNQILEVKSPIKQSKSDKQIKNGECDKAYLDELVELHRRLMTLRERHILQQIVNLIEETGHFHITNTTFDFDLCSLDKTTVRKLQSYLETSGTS
The depositor's hits bear a star; [ ] = remark or other dose. Only some compounds are listed: those with a hit (about 2.1% of all), similar ones and a draw of the others.

What do the screens show for `C[C@H](CO)N1C[C@H](C)[C@@H](CN(C)Cc2ccccn2)Oc2cc(Br)ccc2S1(=O)=O`?
INS-1E GSIS act: 1.5; HIV Env fusion: 5.7[16.7 µM]; PGC1a acetyl inh: -25.2; AF4-AF9 inh: -0.1

How did O=C(c1ccccc1F)N1CCN(Cc2cccc(Cl)c2)CC1 do in these assays?
HIV Env fusion: 69.2*; NSD2 HMT inh: -1.5

How did CCOc1cc(-c2sc(Nc3ccc(CC)cc3)n[n+]2-c2ccccc2)ccc1OC do in these assays?
INS-1E GSIS act: -0.5; HIV Env fusion: -77.9; PGC1a acetyl inh: 1.7; AF4-AF9 inh: 26.6*

What do the screens show for `O=C(CN(Cc1ccccc1F)S(=O)(=O)c1ccc(Cl)cc1)NCCC1=CCCCC1`?
HIV Env fusion: 69.3*; NSD2 HMT inh: 1.7; PGC1a acetyl inh: -1.8

How did O=C(c1ccc(CNS(=O)(=O)c2ccccc2)cc1)N1CCN(Cc2ccccc2)CC1 do in these assays?
HIV Env fusion: 79.5*; NSD2 HMT inh: 0.3; PGC1a acetyl inh: -1.3

Results for OCC(O)C1OC(Nc2ccc(Br)cc2)C(O)C1O (stereo not given) ?
INS-1E GSIS act: 12.9; HIV Env fusion: 14.5; NSD2 HMT inh: -2.1; PGC1a acetyl inh: -2.2; AF4-AF9 inh: 1.4

Results for Cc1ccc(S(=O)(=O)/N=C2\C(=O)c3ccccc3C([O-])=C2n2cc[n+](CCC(C)C)c2)cc1 ?
PGC1a acetyl inh: -2.3

Results for O=C(N1CCOCC1)C1(S(=O)(=O)c2ccccc2)CC=CC1 ?
INS-1E GSIS act: -7.4; HIV Env fusion: 10.0; AF4-AF9 inh: -5.2

Results for O=C(O)CC/C(=N\NC(=O)CNC(=O)/C=C/c1ccccc1)c1ccccc1 ?
INS-1E GSIS act: 25.7; HIV Env fusion: -1.2; PGC1a acetyl inh: -5.5; AF4-AF9 inh: 0.8

What do the screens show for `Cc1cccn2c(=O)nc(SCC(=O)N3CCCCC3)nc12`?
INS-1E GSIS act: 43.2*; HIV Env fusion: 5.1; NSD2 HMT inh: 1.3; AF4-AF9 inh: -25.8

Results for C=CCn1c(SCC(=O)N2CCCC2)nc2c([nH]c3ccccc32)c1=O ?
INS-1E GSIS act: 8.9; HIV Env fusion: 24.1; NSD2 HMT inh: -1.3; AF4-AF9 inh: -1.4

How did C[C@@H]1CN([C@@H](C)CO)C(=O)c2cc(NC(=O)Nc3cccc4ccccc34)ccc2O[C@@H](C)CCCCO[C@H]1CN(C)C(=O)c1ccccc1 do in these assays?
INS-1E GSIS act: 12.6; HIV Env fusion: 60.7*[16.7 µM]; PGC1a acetyl inh: -0.4; AF4-AF9 inh: -10.5

Results for COc1ccc(NC(=O)CSc2ccc3ccccc3c2)cc1S(=O)(=O)N1CCCCC1 ?
INS-1E GSIS act: -4.8; HIV Env fusion: 55.8*; NSD2 HMT inh: -3.6; AF4-AF9 inh: 1.7

How did CCCC[n+]1c(-c2ccc(Cl)cc2Cl)csc1Nc1ccccc1 do in these assays?
INS-1E GSIS act: 12.4; HIV Env fusion: -0.7; NSD2 HMT inh: -2.8; PGC1a acetyl inh: -6.1

Results for CCOC(=O)[C@H]1[C@H]2COc3ccc(Br)cc3[C@@H]2N2C(=O)N(c3ccc(F)cc3)C(=O)[C@@]12C ?
INS-1E GSIS act: -9.7; HIV Env fusion: 13.3; PGC1a acetyl inh: -8.7

What do the screens show for `CC1CCCC(C)N1CCCNC(=O)c1nn(C)c2c1CSc1ccccc1-2` (stereo not given)?
INS-1E GSIS act: 2.3; HIV Env fusion: 80.3*; NSD2 HMT inh: 2.2; PGC1a acetyl inh: 6.7; AF4-AF9 inh: 6.3

What do the screens show for `COc1cccc(-c2nnc3n2N=C(C(C)(C)C)CS3)c1`?
HIV Env fusion: 111.8*; NSD2 HMT inh: -1.1

How did C=CCNc1nc2c(c(=O)n(C)c(=O)n2C)n1CCCCCC do in these assays?
HIV Env fusion: 92.1*; NSD2 HMT inh: 1.7

What do the screens show for `O=C(NCc1ccc2c(c1)OCO2)c1ccc(Br)s1`?
INS-1E GSIS act: 10.5; HIV Env fusion: 2.9; NSD2 HMT inh: -0.6; PGC1a acetyl inh: -5.1; AF4-AF9 inh: -96.5

Results for C[C@H]1CN([C@@H](C)CO)C(=O)c2cc(NC(=O)Nc3ccc4c(c3)OCO4)ccc2O[C@H]1CN(C)S(=O)(=O)c1ccc(Cl)cc1 ?
INS-1E GSIS act: -18.1; HIV Env fusion: 64.9*[16.7 µM]; PGC1a acetyl inh: -9.7; AF4-AF9 inh: 6.3

What do the screens show for `CCOC(=O)c1c(-n2cnnn2)sc2c1CCCC2`?
INS-1E GSIS act: 60.2*; HIV Env fusion: 2.2; NSD2 HMT inh: -1.3; AF4-AF9 inh: -0.8

What do the screens show for `CCN(CC)C(=O)COc1ccc2c(-c3ccc(OC)cc3)cc(=O)oc2c1`?
INS-1E GSIS act: -18.6; HIV Env fusion: -6.0; NSD2 HMT inh: -1.6; AF4-AF9 inh: -1.7

Results for Cc1ccc(NC(=S)N(CCCN2CCCC2)Cc2cccn2Cc2ccc(Cl)cc2)cc1Cl ?
INS-1E GSIS act: -3.6; HIV Env fusion: -0.3; NSD2 HMT inh: 9.9; PGC1a acetyl inh: -1.6; AF4-AF9 inh: inconclusive

How did Cn1cc(C(=O)NC2CCCCCC2)c(=O)c2cc(S(=O)(=O)N3CCCC3)ccc21 do in these assays?
INS-1E GSIS act: 1.7; HIV Env fusion: 11.8; NSD2 HMT inh: -1.1

Results for COc1ccc(CN2CCNC(=O)C2CC(=O)NCCCn2nnc3ccccc32)cc1C (stereo not given) ?
INS-1E GSIS act: 18.9; HIV Env fusion: 60.9*; NSD2 HMT inh: -1.8; PGC1a acetyl inh: 6.2; AF4-AF9 inh: 1.9

What do the screens show for `Cc1ccc(S(=O)(=O)N(C)C[C@H]2Oc3cc(-c4cccc(F)c4)ccc3S(=O)(=O)N([C@@H](C)CO)C[C@H]2C)cc1`?
INS-1E GSIS act: 6.4; HIV Env fusion: 69.1*[16.7 µM]; PGC1a acetyl inh: 0.8; AF4-AF9 inh: -4.4

Results for CCCCCc1cc(=O)oc2c(C(CCN3CCN(c4ccccc4)CC3)c3ccc(N(C)C)cc3)c(OC)cc(OC)c12 (stereo not given) ?
INS-1E GSIS act: -11.4; HIV Env fusion: 36.9; PGC1a acetyl inh: 2.1

How did O=[N+]([O-])c1ccc(Cl)c(/C=N/n2c(-c3ccncc3)n[nH]c2=S)c1 do in these assays?
HIV Env fusion: -1.9; NSD2 HMT inh: 5.4; PGC1a acetyl inh: -3.3; AF4-AF9 inh: 0.8

How did COC(=O)C1=C(C)N(Cc2cccc(C(F)(F)F)c2)C(=NCc2ccc(C(F)(F)F)cc2)NC1c1ccc(C(F)(F)F)cc1 (stereo not given) do in these assays?
INS-1E GSIS act: 814.8*; HIV Env fusion: 2.7

What do the screens show for `CC(C)N(Cc1nc(-c2ccccc2)no1)C(=O)c1ccc([N+](=O)[O-])cc1`?
INS-1E GSIS act: -2.2; HIV Env fusion: 4.2; NSD2 HMT inh: 0.6; PGC1a acetyl inh: 7.7; AF4-AF9 inh: 4.6

How did COc1ccc(OC)c(C(=O)N(C[C@H]2CC[C@@H]([C@@H]3CC[C@H](CO)O3)O2)C(C(=O)NC(C)(C)C)c2ccc(-c3ccccc3)cc2)c1 (stereo not given in full) do in these assays?
INS-1E GSIS act: -5.9; HIV Env fusion: -5.9; AF4-AF9 inh: 3.5

What do the screens show for `COc1ccc(S(=O)(=O)Nc2ccc3c(c2)C(=O)N([C@@H](C)CO)C[C@H](C)[C@H](CN(C)C(=O)NC(C)C)OCCCC[C@H](C)O3)cc1`?
INS-1E GSIS act: -17.5; HIV Env fusion: 92.7*[16.7 µM]; PGC1a acetyl inh: -2.8; AF4-AF9 inh: -6.8

From PubChem
